Values joined by “and” are separate entries in the source; they are usually repeats but may differ in a detail not shown here. Identical values can stand only once. Records with an inconclusive call do not appear. A call without a number means that no potency is given here. Where a structure was tested more than once in an assay, its records may differ in their call. Active and inactive are the calls of the source. Unless noted, calls follow the shape of the dose curve; as a rule, active = well fitted curve in the direction sought with a large enough effect in the repeat runs; inconclusive = weak or mixed curves; inactive = no such curve, though single readings can be large; an effect the other way counts as inactive or inconclusive.
How the values were obtained:
[1] = target: Acetylcholinesterase (Homo sapiens) (UniProt P22303); assay: Acetylcholinesterase (AChE) small molecule antagonists: enzyme-based qHTS assay (AID 1347397; calls by dose curve; also: nearly all actives have a fitted effect of over 55% in size); settings: Potency: AChE enzyme activity inhibition
Summary of the method: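 Recombinant human AChE, dispensed at 50 mU/mL, was preincubated with Tox21 10K compounds or DMSO vehicle for 30 min at room temperature. DTNB plus acetylthiocholine was then added, and thiocholine was measured colorimetrically after a further 10 min.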

[2] = target: Acetylcholinesterase (Homo sapiens) (UniProt P22303); assay: Acetylcholinesterase (AChE) small molecule antagonists: fluorescence cell-based qHTS assay (AID 1347398; calls by dose curve; also: nearly all actives have a fitted effect of over 50% in size); settings: Potency: AChE activity
Summary of the method: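 Human SH-SY5Y cells were plated overnight at 37 C, exposed to compound for 30 min at 37 C, 5% CO2, then given acetylthiocholine plus Thiolite Green for 40 min at room temperature; thiocholine fluorescence (Ex/Em 490/520 nm) reports endogenous AChE activity.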

[3] = target: Acetylcholinesterase (Homo sapiens) (UniProt P22303); assay: Acetylcholinesterase (AChE) small molecule antagonists: enzyme-based qHTS assay with human liver microsomes (AID 1347399; calls by dose curve; also: nearly all actives have a fitted effect of over 60% in size); settings: Potency: qHTS inhibition
Summary of the method: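 Recombinant human AChE (50 mU/mL in the enzyme mix) and human liver microsomes (0.25 mg/mL final) were preincubated with compound and NADPH (0.25 mg/mL final) for 30 min at 37 C. Acetylthiocholine/DTNB was then added; thiocholine was read colorimetrically after 10 min at room temperature.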

[4] = target: Cytochrome P450 2D6 (Homo sapiens) (UniProt P10635); assay: Cytochrome P450 Family 2 Subfamily D Member 6 (CYP2D6) small molecule antagonists: luciferase reporter qHTS assay (AID 1671196); also: nearly all actives have a fitted effect of over 50% in size; as to activity change, negative = inhibition: series mostly up to about 120 µM
Summary of the method: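 CYP2D6 enzyme–substrate mix was held with compound for 10 min at room temperature, then NADPH regeneration solution was added and the reaction ran 1 h at room temperature. Luciferin product was detected by luminescence after 20 min with detection reagent.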

[5] = target: Cytochrome P450 2C19 (Homo sapiens) (UniProt P33261); assay: Cytochrome P450 Family 2 Subfamily C Member 19 (CYP2C19) small molecule antagonists: luciferase reporter qHTS assay (AID 1671197); also: nearly all actives have a fitted effect of over 65% in size; as to activity change, negative = inhibition: series mostly up to about 120 µM
Summary of the method: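 Light output is proportional to CYP2C19 activity: proluciferin substrate is converted to luciferin, then detected by a luciferin detection reagent that also stops the 1 h, 37C NADPH-driven reaction. Ketoconazole serves as positive control.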

[6] = target: Cytochrome P450 2C9 (Homo sapiens) (UniProt P11712); assay: Cytochrome P450 Family 2 Subfamily C Member 9 (CYP2C9) small molecule antagonists: luciferase reporter qHTS assay (AID 1671198); also: nearly all actives have a fitted effect of over 50% in size; as to activity change, negative = inhibition: series mostly up to about 120 µM
Summary of the method: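 CYP2C9 activity was measured with a P450-Glo proluciferin substrate. Enzyme–substrate mix was held with compound for 10 min at room temperature, then NADPH regeneration solution was added for 1 h at 37C. Luciferin product was read as luminescence.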

[7] = target: Cytochrome P450 1A2 (Homo sapiens) (UniProt P05177); assay: Cytochrome P450 Family 1 Subfamily A Member 2 (CYP1A2) small molecule antagonists: luciferase reporter qHTS assay (AID 1671199); also: nearly all actives have a fitted effect of over 50% in size; as to activity change, negative = inhibition: series mostly up to about 120 µM
Summary of the method: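 Human CYP1A2 activity measured with a P450-Glo proluciferin substrate; compounds in DMSO preincubated 10 min at room temperature with enzyme-substrate mix, then NADPH regeneration system added for 1 h. Luciferin detection reagent, 20 min, luminescence read.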

[8] = target: Voltage-gated inwardly rectifying potassium channel KCNH2 (Homo sapiens) (UniProt Q12809); assay: Human Ether-a-go-go-Related Gene (hERG) channel small molecule antagonists: fluorescence cell-based qHTS assay (AID 1671200); also: nearly all actives have a fitted effect of over 50% in size;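 as to activity change, negative = inhibition: hERG-expressing U2OS cells given a thallium stimulus after FluxOR II dye loading; series mostly up to about 77 µM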
Summary of the method: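 Fluorescence at 540 nm emission (480 nm excitation) was recorded kinetically for 2 min at 1-second intervals once the thallium-containing stimulus reached cells previously loaded with FluxOR II dye.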

[9] = target: Cytochrome P450 3A4 (Homo sapiens) (UniProt P08684); assay: Cytochrome P450 Family 3 Subfamily A Member 4 (CYP3A4) small molecule antagonists: luciferase reporter qHTS assay (AID 1671201); also: nearly all actives have a fitted effect of over 50% in size; as to activity change, negative = inhibition: series mostly up to about 120 µM
Summary of the method: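 qHTS, 1536-well. CYP3A4 + proluciferin substrate, cpd 10 min RT → NADPH regen 1 h RT → detection reagent 20 min → luminescence (RLU). Ketoconazole positive control.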
Potency is read from the fitted curve at half-maximal effect.

Chain of Cytochrome P450 2C19 (Homo sapiens) (P33261 whole entry, looked up): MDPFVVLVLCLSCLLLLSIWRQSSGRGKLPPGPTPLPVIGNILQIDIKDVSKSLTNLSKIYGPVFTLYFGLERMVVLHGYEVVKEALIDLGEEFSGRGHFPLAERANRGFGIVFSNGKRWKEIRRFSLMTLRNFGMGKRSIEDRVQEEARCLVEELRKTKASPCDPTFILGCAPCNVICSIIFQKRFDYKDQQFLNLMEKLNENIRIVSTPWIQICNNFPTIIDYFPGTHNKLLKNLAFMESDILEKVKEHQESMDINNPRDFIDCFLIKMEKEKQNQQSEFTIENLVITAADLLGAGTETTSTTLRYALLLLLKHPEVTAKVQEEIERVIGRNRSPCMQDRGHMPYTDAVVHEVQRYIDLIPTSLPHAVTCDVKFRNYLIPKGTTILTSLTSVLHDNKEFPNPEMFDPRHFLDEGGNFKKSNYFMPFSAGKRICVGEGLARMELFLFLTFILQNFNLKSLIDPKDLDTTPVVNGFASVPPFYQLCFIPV
Chain of Acetylcholinesterase (Homo sapiens) (P22303 whole entry, looked up): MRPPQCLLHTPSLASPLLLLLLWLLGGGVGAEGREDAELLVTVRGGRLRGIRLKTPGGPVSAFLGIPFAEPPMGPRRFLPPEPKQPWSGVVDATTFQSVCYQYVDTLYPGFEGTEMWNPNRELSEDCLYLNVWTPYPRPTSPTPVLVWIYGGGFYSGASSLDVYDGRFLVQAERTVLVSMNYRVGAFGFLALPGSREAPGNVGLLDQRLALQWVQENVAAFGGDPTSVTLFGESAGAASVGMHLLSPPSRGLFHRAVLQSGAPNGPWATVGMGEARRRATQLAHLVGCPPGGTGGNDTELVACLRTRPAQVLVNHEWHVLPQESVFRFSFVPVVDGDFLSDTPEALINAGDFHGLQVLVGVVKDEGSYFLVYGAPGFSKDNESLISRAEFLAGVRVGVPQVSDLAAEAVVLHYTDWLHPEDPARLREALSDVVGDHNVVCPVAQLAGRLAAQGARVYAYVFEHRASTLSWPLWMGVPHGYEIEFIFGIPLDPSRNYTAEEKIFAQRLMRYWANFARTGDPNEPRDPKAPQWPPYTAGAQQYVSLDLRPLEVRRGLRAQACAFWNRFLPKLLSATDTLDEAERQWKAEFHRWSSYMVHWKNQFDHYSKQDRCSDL
Chain of Voltage-gated inwardly rectifying potassium channel KCNH2 (Homo sapiens) (Q12809 whole entry, looked up): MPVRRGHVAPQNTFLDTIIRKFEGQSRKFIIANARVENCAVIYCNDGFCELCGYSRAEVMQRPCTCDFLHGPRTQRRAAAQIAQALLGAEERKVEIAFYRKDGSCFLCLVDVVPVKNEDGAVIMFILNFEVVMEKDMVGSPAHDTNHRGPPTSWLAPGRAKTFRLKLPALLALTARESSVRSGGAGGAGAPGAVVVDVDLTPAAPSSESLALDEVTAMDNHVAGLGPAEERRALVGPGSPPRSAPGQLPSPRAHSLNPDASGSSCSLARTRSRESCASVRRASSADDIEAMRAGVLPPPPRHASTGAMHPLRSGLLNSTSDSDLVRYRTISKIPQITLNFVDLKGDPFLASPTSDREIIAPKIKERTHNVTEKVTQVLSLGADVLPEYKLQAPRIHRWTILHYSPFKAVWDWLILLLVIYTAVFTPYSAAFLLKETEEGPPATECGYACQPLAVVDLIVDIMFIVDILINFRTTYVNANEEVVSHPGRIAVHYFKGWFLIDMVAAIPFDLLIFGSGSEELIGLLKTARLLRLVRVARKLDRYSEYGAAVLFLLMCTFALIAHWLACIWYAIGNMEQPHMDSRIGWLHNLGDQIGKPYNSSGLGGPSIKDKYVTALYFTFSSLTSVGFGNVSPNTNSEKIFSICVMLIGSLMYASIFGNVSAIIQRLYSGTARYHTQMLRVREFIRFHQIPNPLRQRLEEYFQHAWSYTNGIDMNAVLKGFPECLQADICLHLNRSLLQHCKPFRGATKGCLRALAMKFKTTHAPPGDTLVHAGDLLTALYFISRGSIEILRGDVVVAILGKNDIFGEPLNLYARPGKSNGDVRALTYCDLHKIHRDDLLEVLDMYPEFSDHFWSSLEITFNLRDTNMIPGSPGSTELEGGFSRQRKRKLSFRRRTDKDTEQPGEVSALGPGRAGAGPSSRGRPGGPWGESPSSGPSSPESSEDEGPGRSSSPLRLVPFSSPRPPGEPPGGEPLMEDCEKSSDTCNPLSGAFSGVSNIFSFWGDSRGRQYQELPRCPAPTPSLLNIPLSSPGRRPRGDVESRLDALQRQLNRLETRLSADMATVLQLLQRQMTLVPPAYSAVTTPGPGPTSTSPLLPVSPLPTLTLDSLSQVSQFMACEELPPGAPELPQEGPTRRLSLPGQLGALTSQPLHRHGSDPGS
Chain of Cytochrome P450 1A2 (Homo sapiens) (P05177 whole entry, looked up): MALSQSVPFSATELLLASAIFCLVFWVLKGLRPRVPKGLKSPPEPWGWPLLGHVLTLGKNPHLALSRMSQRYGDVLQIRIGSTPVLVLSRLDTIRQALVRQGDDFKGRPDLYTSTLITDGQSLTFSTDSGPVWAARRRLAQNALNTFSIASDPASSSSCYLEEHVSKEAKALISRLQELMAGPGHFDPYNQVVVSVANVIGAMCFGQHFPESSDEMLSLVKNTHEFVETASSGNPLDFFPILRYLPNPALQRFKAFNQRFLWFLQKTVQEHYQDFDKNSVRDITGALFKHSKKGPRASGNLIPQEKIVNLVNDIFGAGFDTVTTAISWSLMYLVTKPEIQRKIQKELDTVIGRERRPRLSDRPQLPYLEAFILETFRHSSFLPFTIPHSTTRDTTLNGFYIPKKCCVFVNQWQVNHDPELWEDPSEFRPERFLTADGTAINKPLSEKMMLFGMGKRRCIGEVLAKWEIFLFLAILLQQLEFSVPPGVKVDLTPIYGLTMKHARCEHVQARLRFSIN
Chain of Cytochrome P450 3A4 (Homo sapiens) (P08684 whole entry, looked up): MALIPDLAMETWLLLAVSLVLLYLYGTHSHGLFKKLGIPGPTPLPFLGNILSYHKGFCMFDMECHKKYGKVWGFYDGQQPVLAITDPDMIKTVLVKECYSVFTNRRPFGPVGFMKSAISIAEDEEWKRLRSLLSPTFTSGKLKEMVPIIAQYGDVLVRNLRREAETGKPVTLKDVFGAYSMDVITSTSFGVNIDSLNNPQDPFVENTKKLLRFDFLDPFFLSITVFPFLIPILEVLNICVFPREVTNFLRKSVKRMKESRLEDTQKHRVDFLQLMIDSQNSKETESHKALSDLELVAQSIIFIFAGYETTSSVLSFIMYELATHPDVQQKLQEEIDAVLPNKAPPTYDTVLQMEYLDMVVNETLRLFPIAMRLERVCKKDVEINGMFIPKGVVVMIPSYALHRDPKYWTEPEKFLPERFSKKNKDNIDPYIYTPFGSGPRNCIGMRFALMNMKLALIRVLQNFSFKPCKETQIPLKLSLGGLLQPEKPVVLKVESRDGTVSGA
Chain of Cytochrome P450 2C9 (Homo sapiens) (P11712 whole entry, looked up): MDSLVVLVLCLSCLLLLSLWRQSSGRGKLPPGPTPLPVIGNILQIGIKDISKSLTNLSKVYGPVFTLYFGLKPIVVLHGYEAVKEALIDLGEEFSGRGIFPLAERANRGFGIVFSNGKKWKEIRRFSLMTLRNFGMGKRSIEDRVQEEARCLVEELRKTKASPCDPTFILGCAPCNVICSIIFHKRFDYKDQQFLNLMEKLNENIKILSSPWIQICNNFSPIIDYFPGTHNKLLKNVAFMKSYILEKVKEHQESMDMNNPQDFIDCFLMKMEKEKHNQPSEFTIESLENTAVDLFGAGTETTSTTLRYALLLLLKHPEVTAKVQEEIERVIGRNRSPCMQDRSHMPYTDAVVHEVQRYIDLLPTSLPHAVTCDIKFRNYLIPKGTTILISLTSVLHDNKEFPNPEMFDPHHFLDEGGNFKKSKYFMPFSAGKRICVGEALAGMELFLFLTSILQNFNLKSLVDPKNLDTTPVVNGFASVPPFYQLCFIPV
Chain of Cytochrome P450 2D6 (Homo sapiens) (P10635 whole entry, looked up): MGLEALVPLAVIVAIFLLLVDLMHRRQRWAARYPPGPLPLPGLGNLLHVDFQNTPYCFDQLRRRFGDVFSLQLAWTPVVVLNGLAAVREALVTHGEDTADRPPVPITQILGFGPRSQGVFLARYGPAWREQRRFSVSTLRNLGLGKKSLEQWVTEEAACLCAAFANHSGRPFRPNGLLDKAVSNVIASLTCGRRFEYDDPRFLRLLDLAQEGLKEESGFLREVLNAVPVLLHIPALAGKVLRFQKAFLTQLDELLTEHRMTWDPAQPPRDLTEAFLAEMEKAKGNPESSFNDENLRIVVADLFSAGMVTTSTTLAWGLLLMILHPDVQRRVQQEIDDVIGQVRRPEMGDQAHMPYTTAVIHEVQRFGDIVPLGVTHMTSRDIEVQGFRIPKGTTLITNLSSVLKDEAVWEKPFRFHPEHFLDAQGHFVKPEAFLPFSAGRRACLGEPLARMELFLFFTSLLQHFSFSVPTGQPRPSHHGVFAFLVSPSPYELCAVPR

Compound | Potency [1] | Potency [2] | Potency [3] | Potency [4] | Potency [5] | Potency [6] | Potency [7] | Potency [8] | Potency [9] | activity change, negative = inhibition [4]
O=C1CCCO1 | inactive | inactive | inactive | inactive | inactive | inactive | 34.7 µM (active) and inactive | inactive | inactive | –
CCC[CH2][Sn]([Cl])([CH2]CCC)[CH2]CCC | inactive | inactive | inactive | 634 nM (active) and 2 µM (active) | 2.01 µM (active) and 2.24 µM (active) | 14.2 µM (active) and 15.9 µM (active) | 40 µM (active) | 12.3 µM (active) and 6.92 µM (active) | 15.9 µM (active) and 20 µM (active) | –
CC1(C)C(C(=O)OC(C#N)c2cccc(Oc3ccccc3)c2)C1(C)C (centres undefined) | inactive | inactive | inactive | inactive | 9 µM (active) and 22.4 µM (active) | 11.3 µM (active) and 7.96 µM (active) | – | inactive | inactive | –
CCOP(=O)(O)OCC (tested in a mixture with another compound) | inactive and 31.4 µM (active) | inactive and 39.6 µM (active) | inactive | 40.3 µM (active) and 886 nM (active) | 79 µM (active) | inactive and 55.9 µM (active) | 79 µM (active) | inactive and 6.12 µM (active) | inactive and 55.9 µM (active) | –
O=[N+]([O-])c1ccc(Nc2ccccc2)cc1 | inactive | inactive | inactive | 32 µM (active) and 35.6 µM (active) | 8.03 µM (active) and 20 µM (active) | 32 µM (active) and 35.6 µM (active) | 12.7 µM (active) and 22.4 µM (active) | inactive | inactive | –
CC(C)CON=O | inactive | inactive | inactive | – | inactive | inactive | – | inactive | inactive | 2.15% [at 23.6 µM] (inactive)
CCC[CH2][Sn]([Cl])([Cl])[CH2]CCC | inactive | inactive | inactive | 36 µM (active) | 8.07 µM (active) and 22.4 µM (active) | 36 µM (active) | inactive | 39.4 µM (active) and 17.4 µM (active) | inactive | –
N#Cc1cccnc1 | inactive | inactive | inactive | inactive | 38.8 µM (active) and inactive | – | inactive | inactive | inactive | –
CC1CC(=O)O1 (centres undefined) | inactive | inactive | inactive | inactive | inactive | inactive | inactive | inactive | inactive | –
C[C@]12CCC(=O)C=C1CC[C@@H]1[C@@H]2CC[C@@]2(C)[C@H]1CC[C@]2(C)O | inactive | inactive | inactive | 45.2 µM (active) and inactive | 35.9 µM (active) and inactive | 35.9 µM (active) | inactive | inactive | inactive | –
C[C@]12CC[C@H]3[C@@H](CCC4=CC(=O)CC[C@@H]43)[C@@H]1CC[C@@H]2O | inactive | inactive | inactive | inactive | 39.6 µM (active) and 8.71 µM (active) | inactive | inactive | inactive | inactive | –
O=C1Nc2ccc(Cl)cc2C(c2ccccc2)=NC1O (centres undefined) | inactive | inactive | – | – | – | – | – | – | – | –
CCCCCCCCCC(CC)c1ccc(S(=O)(=O)O)cc1 (centres undefined) | 57 µM (active) and 79.6 µM (active) and 47.4 µM (active) | inactive | inactive | inactive and 50.2 µM (active) | 40.1 µM (active) and inactive and 35.6 µM (active) | – | 63.2 µM (active) and inactive and 63.3 µM (active) | inactive | inactive | –
CC(C)COC(=O)c1ccccc1C(=O)OCC(C)C | inactive | inactive | inactive | inactive | 10 µM (active) and 11.2 µM (active) | 28.3 µM (active) and 11.2 µM (active) | 12.6 µM (active) and 8.94 µM (active) | – | inactive | –
O=NN(c1ccccc1)c1ccccc1 | inactive | inactive | inactive | 21.9 µM (active) and inactive | 39 µM (active) and 35.6 µM (active) | 34.8 µM (active) and 63.3 µM (active) | 34.8 µM (active) | inactive | inactive | –
C[N+](C)(C)C | inactive | inactive | inactive | inactive | inactive | inactive | inactive | – | inactive | –
CC1(C)Cc2cccc(O)c2O1 | inactive | inactive | inactive | inactive | inactive | inactive | – | inactive | inactive | –
O=C(O)c1nn(Cc2ccc(Cl)cc2Cl)c2ccccc12 | inactive | inactive | inactive | 62.8 µM (active) and inactive | inactive | 70.5 µM (active) and inactive | inactive | inactive | inactive | –

Compound | Potency [1] | Potency [2] | Potency [3] | Potency [4] | Potency [5] | Potency [6] | Potency [7] | Potency [8] | Potency [9] | activity change, negative = inhibition [4]
Clc1cccc(C(Cl)(Cl)Cl)n1 | inactive | inactive | inactive | inactive | inactive | inactive | 11.2 µM (active) | inactive | inactive | –
ClC(Cl)(Cl)c1ccccc1 | inactive | inactive | inactive | inactive | 89.5 µM (active) and inactive | inactive | inactive | inactive | inactive | –
c1ccc2c(c1)Nc1ccccc1S2 | inactive | inactive | inactive | inactive | 2.24 µM (active) and 8.71 µM (active) | inactive | 731 nM (active) and 645 nM (active) | inactive | – | –
S=c1[nH]c2ccccc2[nH]1 | 35.7 µM (active) and inactive | 10.1 µM (active) and inactive | inactive | inactive | 39.9 µM (active) | inactive | 35.7 µM (active) and 35.6 µM (active) | inactive | 5.65 µM (active) and 7.96 µM (active) | –
Nc1ncn[nH]1 | inactive | inactive | inactive | inactive | inactive | inactive | inactive | inactive | inactive | –
CC(C)Nc1nc(Cl)nc(NC(C)C)n1 | inactive and 71 µM (active) | inactive and 31.7 µM (active) | inactive | inactive | inactive and 35.6 µM (active) | inactive | 10 µM (active) and 20 µM (active) | inactive | inactive | –
C=CC(=O)OCC(CC)(COC(=O)C=C)COC(=O)C=C | inactive | inactive | inactive | 65 µM (active) and 63.3 µM (active) | 16.3 µM (active) and 15.9 µM (active) | 13 µM (active) and 28.3 µM (active) | 39.9 µM (active) | inactive | 818 nM (active) and 2.52 µM (active) | –
N#CC(c1ccccc1)c1ccccc1 | inactive | inactive | inactive | inactive | 4.48 µM (active) and 5.03 µM (active) | 22.4 µM (active) and 35.6 µM (active) | – | inactive | inactive | –
CCCCOCC1CO1 (centres undefined) | 10.1 µM (active) and inactive | 899 nM (active) and inactive | 63.7 µM (active) and inactive | inactive | inactive | inactive | inactive | inactive | inactive | –
c1ccc(C2CO2)cc1 (centres undefined) | inactive | inactive | inactive | inactive | inactive and 35.6 µM (active) | inactive and 71 µM (active) | inactive | inactive | inactive | –
CCCCCCCCCCCCCl | inactive | inactive | inactive | inactive | inactive | inactive | inactive | inactive | 31.3 µM (active) and inactive | –
N#Cc1nn(-c2c(Cl)cc(C(F)(F)F)cc2Cl)c(N)c1S(=O)C(F)(F)F (centres undefined) | inactive | inactive | inactive | 11.3 µM (active) and 6.17 µM (active) | 5.06 µM (active) and 9.77 µM (active) | 2.01 µM (active) and 3.09 µM (active) | inactive | inactive | – | –
CNC(=S)S | inactive | inactive | inactive | inactive | 38.9 µM (active) | 61.7 µM (active) | inactive | inactive | inactive | –
CCC(=O)Nc1ccc(Cl)c(Cl)c1 | inactive | inactive | inactive | 36.3 µM (active) | 22.9 µM (active) and 35.6 µM (active) | 64.6 µM (active) and 63.3 µM (active) | 5.13 µM (active) and 7.1 µM (active) | inactive | – | –
Nc1ccc([N+](=O)[O-])cc1N | inactive | inactive | inactive | inactive and 71 µM (active) | 25.2 µM (active) | 39.9 µM (active) and 63.3 µM (active) | 35.6 µM (active) and 31.7 µM (active) | inactive | 35.6 µM (active) and inactive | –
CC(C)(c1ccccc1)c1ccc(O)c(C(C)(C)c2ccccc2)c1 | inactive | inactive | inactive | 25 µM (active) and 35.6 µM (active) | 5.59 µM (active) and 3.56 µM (active) | 3.96 µM (active) and 2.83 µM (active) | 35.3 µM (active) and 35.6 µM (active) | – | 8.86 µM (active) and 6.33 µM (active) | –
CC(C)(c1ccc(OCC2CO2)cc1)c1ccc(OCC2CO2)cc1 (centres undefined) | inactive | inactive | inactive | inactive | 50.9 µM (active) and 79.6 µM (active) | 64.1 µM (active) and 39.9 µM (active) | inactive | inactive | inactive | –
CN(C)c1ccccc1 | inactive | inactive | inactive | inactive | 29 µM (active) and 41.6 µM (active) | inactive | – | inactive | 32.5 µM (active) and inactive | –
